# Measured values: PubChem BioAssay (EPA / NIEHS)
# Several values for one entry are separate records, joined by “and”; a condition that tells them apart may be missing. Equal values may be shown once. More than one record can exist for a structure, and the calls need not agree. Activity calls are given as the source filed them. Rule for the calls: active = hit-call score of the fitted dose curve at least 0.9, where 1 is the maximum; inactive = score below 0.9.
# Read-out: Plasminogen activator inhibitor-1 (PAI1), SERPINE1 (gene 5054)
# Assay: BSK_KF3CT_PAI1: BioMAP Diversity Plus: KF3CT Assay for Plasminogen activator inhibitor-1 (PAI1) Biomarker Activity (AID 2284252)
# Conditions: primary human keratinocytes with fibroblasts
# Method: BSK_KF3CT is a cell-based, multiplexed-readout assay that uses keratinocytes and foreskin fibroblasts, a human skin primary cell co-culture, with measurements taken at 24 hours after chemical dosing in a 96-well plate.BSK_KF3CT_PAI1 is an assay component measured in the BSK_KF3CT assay. It measures PAI-1 antibody related to regulation of gene expression using ELISA technology.Data from the assay component BSK_KF3CT_PAI1 was analyzed at the endpoint, BSK_KF3CT_PAI1, in the positive analysis fitting direction relative to DMSO as the negative control and baseline of activity. Using a type of binding reporter, gain or loss-of-signal activity can be used to understand protein changes. To generalize the intended target to other relatable targets, this assay endpoint is annotated to the 'cytokine' intended target family, where the subfamily is 'plasmogen activator inhibitor'.
# The levels of cell surface (or secreted, indicated by the prefix "s") biomarker endpoints were measured by ELISA. Overt cytotoxicity to cells in confluent adherent cultures (all systems other than the BT system) was assessed by measuring total protein levels using sulforhodamine B (SRB) staining in parallel cultures at the time of biomarker measurements, indicated as SRB endpoints. For proliferation assays for adherent cell types, individual cell types are cultured at sub-confluence and relative cell numbers quantified by SRB staining at time points optimized for each system (48 h: 3C and CASM3C systems; 72 h: BT and HDF3CGF systems; 96 h: SAg system). SRB was performed by staining cells with 0.1% SRB after fixation with 10% TCA and reading wells at 560 nm.Viability and proliferation of PBMC (T cells) was quantified by Alamar Blue reduction for the SAg and BT systems. For PBMC viability (referred to as PBMC Cytotoxicity within the assay endpoint names), cells were plated (75,000/well in a 96-well plate) and then chemical samples added for 1 h before addition of activators, SEB and TSST-1 (20 ng/mL final concentration each). Cells were incubated for 90 h. Then, Alamar Blue (20 uL/well) (Invitrogen, Cat DAL1100) was added for 6 h, and the plates were read with a fluorescence microplate reader at 546/580 nm (excitation/emission). For PBMC proliferation, cells were plated and activated as above but incubated for only 16 h prior to addition of Alamar Blue. Plates were read after 6 h.
Structure (SMILES),outcome,AC50
O=P(O)(O)CCC(F)(F)C(F)(F)C(F)(F)C(F)(F)C(F)(F)C(F)(F)C(F)(F)C(F)(F)F,inactive,–
CN(CCO)S(=O)(=O)C(F)(F)C(F)(F)C(F)(F)C(F)(F)C(F)(F)C(F)(F)C(F)(F)C(F)(F)F,inactive,71.5 nM (active)
O=C(O)CCC(F)(F)C(F)(F)C(F)(F)C(F)(F)C(F)(F)F,inactive,–
O=C(CC(=O)C(F)(F)C(F)(F)C(F)(F)F)c1cccs1,inactive,18700 nM (active)
Oc1c(Cl)cc(Cl)cc1Sc1cc(Cl)cc(Cl)c1O,–,1.67 µM (active) and 1.83 µM (active)
Oc1ccc(Cc2ccccc2O)cc1,inactive,–
C=CC(=O)OCCC(F)(F)C(F)(F)C(F)(F)C(F)(F)C(F)(F)C(F)(F)C(F)(F)C(F)(F)F,inactive,–
O=P(O)(O)CCC(F)(F)C(F)(F)C(F)(F)C(F)(F)C(F)(F)C(F)(F)F,inactive,–
O=C1NS(=O)(=O)c2ccccc21,inactive,–
CN(Cc1cnc2nc(N)nc(N)c2n1)c1ccc(C(=O)N[C@@H](CCC(=O)O)C(=O)O)cc1,inactive,–
OCC(F)(F)C(F)(F)C(F)(F)C(F)(F)C(F)(F)C(F)(F)C(F)(F)C(F)(F)C(F)(F)C(F)(F)C(F)(F)F,inactive,–
O=C(O)C(F)(F)OC(F)(F)C(F)(F)OC(F)(F)C(F)(F)OC(F)(F)C(F)(F)C(F)(F)C(F)(F)F,–,15.9 µM (active) and 18.7 µM (active)
O=C(O)CCC(F)(F)C(F)(F)C(F)(F)C(F)(F)C(F)(F)C(F)(F)F,inactive,–
CCCCCCCCCCCC,–,10.4 µM (active) and 10.5 µM (active)
O=S(=O)(O)C(F)(F)C(F)(F)C(F)(F)C(F)(F)C(F)(F)C(F)(F)C(F)(F)C(F)(F)C(F)(F)C(F)(F)F,inactive,–
